Activity calls are given as the source filed them. How the source made its calls: active means hit-call score of the fitted dose curve at least 0.9, where 1 is the maximum; inactive means score below 0.9.
Each molecule was assayed against Aryl hydrocarbon receptor (Homo sapiens) (UniProt P35869) (assay: ATG_Ahr_CIS: Attagene CIS-FACTORIAL HepG2 Assay for human Aryl Hydrocarbon Receptor (Ahr) (AID 2282930)). Conditions: HepG2 AhR cis-factorial reporter transcription; actives raise or lower the signal.
Sequence of Aryl hydrocarbon receptor (Homo sapiens) (P35869 whole entry, looked up): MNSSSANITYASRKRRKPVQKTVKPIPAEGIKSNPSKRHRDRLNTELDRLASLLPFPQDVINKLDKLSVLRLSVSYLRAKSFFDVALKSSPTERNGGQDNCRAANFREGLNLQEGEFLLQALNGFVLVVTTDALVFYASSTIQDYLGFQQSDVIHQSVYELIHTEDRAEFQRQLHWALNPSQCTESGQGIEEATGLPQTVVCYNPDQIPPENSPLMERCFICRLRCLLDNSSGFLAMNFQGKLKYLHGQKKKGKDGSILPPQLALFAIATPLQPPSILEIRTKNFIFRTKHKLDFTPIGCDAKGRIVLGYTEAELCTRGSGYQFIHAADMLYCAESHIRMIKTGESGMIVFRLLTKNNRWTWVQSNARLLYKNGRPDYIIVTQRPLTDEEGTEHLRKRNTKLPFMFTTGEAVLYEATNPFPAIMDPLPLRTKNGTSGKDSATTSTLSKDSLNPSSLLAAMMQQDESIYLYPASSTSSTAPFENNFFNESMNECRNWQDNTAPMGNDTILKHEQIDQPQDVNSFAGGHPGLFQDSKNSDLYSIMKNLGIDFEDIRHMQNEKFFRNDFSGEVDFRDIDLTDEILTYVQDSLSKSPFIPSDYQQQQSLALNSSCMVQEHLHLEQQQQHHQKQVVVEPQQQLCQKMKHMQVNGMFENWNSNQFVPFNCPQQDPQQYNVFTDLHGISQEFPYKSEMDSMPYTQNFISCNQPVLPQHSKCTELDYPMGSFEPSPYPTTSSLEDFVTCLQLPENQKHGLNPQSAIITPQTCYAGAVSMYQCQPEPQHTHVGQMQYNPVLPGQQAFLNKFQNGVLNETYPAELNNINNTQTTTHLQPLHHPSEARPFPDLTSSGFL
Procedure: ATG_CIS is a cell-based, multiplexed-readout assay that uses HepG2, a human liver cell line, with measurements taken at 24 hours after chemical dosing in a 24-well plate.ATG_Ahr_CIS is one of 52 assay component(s) measured or calculated from the ATG_CIS assay. It is designed to make measurements of mRNA induction, a form of inducible reporter, as detected with fluorescence intensity signals by Reverse transcription polymerase chain reaction (RT-PCR) and Capillary electrophoresis technology.Data from the assay component ATG_Ahr_CIS was analyzed into 1 assay endpoint. This assay endpoint, ATG_Ahr_CIS, was analyzed with bidirectional fitting relative to DMSO as the negative control and baseline of activity. Using a type of inducible reporter, measures of mRNA for gain or loss-of-signal activity can be used to understand the reporter gene at the transcription factor-level as they relate to the gene AHR. Furthermore, this assay endpoint can be referred to as a primary readout, because this assay has produced multiple assay endpoints where this one serves a reporter gene function. To generalize the intended target to other relatable targets, this assay endpoint is annotated to the dna binding intended target family, where the subfamily is basic helix-loop-helix protein.
Human liver HepG2 cells are transiently transfected with multiple reporter transcription units (MRTUs) in 6-well plates using FuGene 6 reagent (Roche; 3 ml FuGene/1 mg DNA). The MRTU constructs are regulated by a cis-regulating element (promoter). […] A major difference between the CIS and TRANS system is that in CIS activities of endogenous TFs are measured, whereas the TRANS assay evaluates changes in activities of exogenous, chimeric NR-Gal4 proteins. […] At the end of 24 hour incubation, total RNA was isolated using TriZol reagent (Invitrogen). The isolated RNA is then reverse-transcribed using oligo(dT) primer and Mo-MLV reverse transcriptase (Invitrogen) with DNAse I (Ambion) treatment for 30 min. The one-tenth of the produced cDNA was amplified by PCR using Taq DNA polymerase (Invitrogen) and two reporter sequence-specific primers. The PCR products were fluorescently labeled by primer extension with 6-arboxyfluorescein (6-FAM) 5'-labeled reporter sequence-specific primer (2 min at 95 C, 20 s at 68 C and 10 min at 72 C) and these products were digested with 5U of HpaI (New England Biolabs) for 2h at 37 C. […] The raw capillary electrophoresis data was processed using Attagraph software (Attagene).

Structure (SMILES)	outcome	AC50
C=CC(C)C#N (stereo not given)	inactive	–
CC(C)CCCCCCc1ccc(OCCOCCO)cc1	inactive	–
CN(c1nccc(=O)[nH]1)C1CCN(c2nc3ccccc3n2Cc2ccc(F)cc2)CC1	inactive	–
CC1(C)O[C@@H]2[C@@H](CO[C@@]3(COS(N)(=O)=O)OC(C)(C)O[C@@H]23)O1	inactive	–
Nc1c(S(=O)(=O)O)cc(Br)c2c1C(=O)c1ccccc1C2=O	–	9.82 µM (active)
CCNCCO	inactive	–
Cc1c(OCC(F)(F)F)ccnc1CS(=O)c1nc2ccccc2[nH]1 (stereo not given)	–	1.28 µM (active)
C=C(C#N)C(=O)OCC	inactive	–
CS(=O)(=O)c1ccc(C2=C(c3ccccc3)C(=O)OC2)cc1	–	0.0408 µM (active)
O=C(O)CCCCCCCCCCCC(=O)O	inactive	–
COc1cc(CCC(C)=O)ccc1O	inactive	–
CCOC(=O)CCc1ccccc1	inactive	–
O=C(O)CCCCCCCCC(=O)O	inactive	–
CCN(CCN)c1cccc(C)c1	–	50 µM (active)
CCCCC(CC)COC(C)=O (stereo not given)	inactive	–
C=Cc1ccc(C(C)(C)C)cc1	inactive	–
CCCCCCCC/C=C\CCCCCCCC(=O)OCC	inactive	–
CC(C)NCC(O)COc1ccc(CC(N)=O)cc1 (stereo not given)	inactive	–
CCOC(=O)CN	inactive	–
O=C(Nc1ccc2c(c1)Cc1ccccc1-2)C(F)(F)F	–	10.2 µM (active)

Structure (SMILES)	outcome	AC50
CCC1CCCCC1	inactive	–
O=P(O)(O)O	inactive	–
CC(C)CCOC(=O)c1ccccc1	inactive	–
CCOC(=O)c1ccc(N)cc1	inactive	–
COc1ccc(CCC(C)=O)cc1	inactive	–
CC1CC(O)CC(C)(C)C1 (stereo not given)	inactive	–
CC(CN=Cc1ccccc1O)N=Cc1ccccc1O (stereo not given)	–	68.7 µM (active)
CSCCC=O	inactive	–
N#Cc1ccc(CC(=O)c2cccc(C(F)(F)F)c2)cc1	inactive	–
O=C1OC(=O)c2c(Cl)c(Cl)c(Cl)c(Cl)c21	–	36.2 µM (active)
COC(=O)c1ccc([N+](=O)[O-])cc1	inactive	–
O=C1NC2NC(=O)NC2N1 (stereo not given)	inactive	–
CC/C=C\CCOC(=O)CC	inactive	–
CCCCCCOCCOCCO	inactive	–
CCCC[O][Al]([O]CCCC)[O]CCCC	inactive	–
CC(C)c1ccccc1O	–	42.9 µM (active)
CCCCCCCCCCCCCCN(CCO)CCO	inactive	–
OCCCCC(O)CO (stereo not given)	inactive	–
CCCCC(CC)(CO)CO	inactive	–
COC(=O)c1ccc(C)cc1C1=NC(C)(C(C)C)C(=O)N1 (stereo not given) (tested in a mixture with another compound)	inactive	–
